ELG1 repair inh: qHTS screen for small molecules that inhibit ELG1-dependent DNA repair in human embryonic kidney (HEK293T) cells expressing luciferase-tagged ELG1; HEK293T ELG1-luciferase reporter, luminescence, 16 h; DNA damage induced by 5-fluorouridine; actives 2.3% (n = 330,000); Potency, µM (titrated, usually from 46.1 µM), inactives show top-dose activity change, negative = inhibition, hits mostly inhibitors; AID 504467, 2011; further: nearly all actives have a fitted effect of over 55% in size
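Luminescence from the luciferase reporter, measured 30 min after ONE-Glo reagent at room temperature, was the read-out. Beforehand, 2,000 cells per well were exposed for 16 hr at 37 °C to 5-fluorouridine together with compound or vehicle.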
RORg inh: qHTS for inhibitors of ROR gamma transcriptional activity; actives 5.4% (n = 310,000); Potency, µM (series often up to 53.6 µM), inactives show at the highest dose activity change, negative = inhibition, most hits filed as inhibitors; Drosophila S2 Gal4-RORgamma UAS-luciferase reporter, 20 h; further: nearly all actives have a fitted effect of over 60% in size
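Compounds are pin-transferred onto Drosophila Schneider cells expressing a copper-inducible Gal4–ROR gamma transactivation domain fusion. After 1 hr, copper sulfate is added to 700 uM final; luciferase is read 20 hr later.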
DT40 TDP1 CPT: qHTS for Inhibitors of human tyrosyl-DNA phosphodiesterase 1 (TDP1): qHTS in cells in presence of CPT | chicken DT40 Tdp1-/-;hTDP1 cells + 20 nM CPT, ATP luminescence, 48 h | Potency, µM (top dose mostly 46.2 µM), for inactives: at the top dose activity change, negative = growth inhibition, hits mostly inhibitors | actives 12% (n = 420,000) | AID 686979, 2013; further: nearly all actives have a fitted effect of over 55% in size
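Chicken DT40 Tdp1-/- cells stably complemented with human TDP1 were seeded at 400 cells/well in medium containing 20 nM camptothecin, exposed to pin-transferred compounds, and grown at 37 °C for at least 48 hr. Viability was read as ATP luminescence.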
TDP1 cell noCPT: qHTS for Inhibitors of human tyrosyl-DNA phosphodiesterase 1 (TDP1): qHTS in cells in absence of CPT; DT40 Tdp1-/- hTDP1 cells, no CPT, ATP luminescence, 48 h; actives 15% (n = 420,000); Potency, µM (series often up to 46.2 µM), for the others: at the top dose activity change, negative = growth inhibition, usual class: inhibitors; further: nearly all actives have a fitted effect of over 55% in size
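Growth of hTDP1-complemented DT40 Tdp1-knockout cells is measured by ATP luminescence after at least 48 hr compound exposure at 37 °C, with DMSO substituting for the 20 nM CPT used in the parallel screen.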
ALOX12 inh: Primary qHTS assay for inhibitors of human arachidonate 12S-lipoxygenase (ALOX12): Round 2; Polyunsaturated fatty acid lipoxygenase ALOX12 (Homo sapiens), P18054; Potency, µM (doses to about 108 µM), for the others: at the top dose activity change, negative = inhibition, hits mostly inhibitors; purified 12hLO, xylenol orange hydroperoxide absorbance; AID 1671190, 2021; actives 1.1% (n = 580,000)
Target sequence (P18054 whole entry, looked up): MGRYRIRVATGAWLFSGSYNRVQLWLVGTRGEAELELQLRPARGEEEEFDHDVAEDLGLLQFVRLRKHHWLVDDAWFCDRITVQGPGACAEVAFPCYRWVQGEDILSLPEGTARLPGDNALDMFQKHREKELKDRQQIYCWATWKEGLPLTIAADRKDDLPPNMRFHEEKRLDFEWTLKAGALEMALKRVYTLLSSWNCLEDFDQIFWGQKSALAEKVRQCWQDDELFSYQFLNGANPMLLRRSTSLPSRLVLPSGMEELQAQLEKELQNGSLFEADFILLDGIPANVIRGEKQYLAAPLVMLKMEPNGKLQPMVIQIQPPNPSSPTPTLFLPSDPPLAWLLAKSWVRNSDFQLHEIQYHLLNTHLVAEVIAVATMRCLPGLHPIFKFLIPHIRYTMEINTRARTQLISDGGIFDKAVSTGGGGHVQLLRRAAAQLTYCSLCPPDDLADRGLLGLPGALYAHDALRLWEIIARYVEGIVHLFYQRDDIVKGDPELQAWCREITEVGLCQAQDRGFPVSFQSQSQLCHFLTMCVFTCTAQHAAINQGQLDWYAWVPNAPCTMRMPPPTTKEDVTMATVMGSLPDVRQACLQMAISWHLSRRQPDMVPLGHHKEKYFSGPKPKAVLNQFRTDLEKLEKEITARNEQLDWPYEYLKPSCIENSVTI
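Purified human 12hLO at 150 nM in 25 mM Hepes, 0.01% Triton X-100, pH 7.0, preincubated 15 min at room temperature with compound. Reaction started with 40 uM arachidonic acid, 30 min at room temperature. Hydroperoxide measured by Fe-xylenol orange, 573/405 nm absorbance ratio.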
VP16 counter: VP16 counterscreen qHTS for inhibitors of ROR gamma transcriptional activity; Drosophila S2 Gal4-VP16 UAS-luciferase, luminescence, 20 h; Potency, µM (doses to about 53.6 µM), inactives show at the highest dose activity, negative = inhibition, hits mostly inhibitors; actives 3.5% (n = 310,000);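 further: Gal4-VP16 expression switched on by copper sulfate through the metallothionein promoter; nearly all actives have a fitted effect of over 50% in size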
An asterisk follows results filed as active; u = inconclusive; x = no result shown; [ ] = dose if it differs, or a comment. A selection: hits, their analogues and other compounds. The true share with any hit is near 15%. The call rests on the fitted dose curve; in most records, active means well fitted curve in the direction sought with a large enough effect; inconclusive means small, poorly fitted or top-dose-only effect, or another doubt; inactive means no such curve, though single readings can be large; an effect the other way counts as inactive or inconclusive. On the % scale 0 is the no-effect control and ±100 the full control effect; potency means the concentration at half of the fitted maximal effect.

SMILES	ELG1 repair inh	RORg inh	DT40 TDP1 CPT	TDP1 cell noCPT	ALOX12 inh	VP16 counter
Cc1c(CC(=O)NCCCCCC(=O)O)c(=O)oc2cc3c(cc12)CCC(C)(C)O3	-7%	14%	0%	8%	0%	0%
O=C(N/N=C/c1cccnc1)c1ccc([N+](=O)[O-])cc1	-1%	-5%	-5%	-11%	277%	2%
COc1cccc(CN2C(=O)C(C)N(C(=O)c3c(F)cccc3F)c3ccccc32)c1 (stereo not drawn)	u	-1%	23µM*	10µM*	21%	-25%
Nc1nnc(COc2cccc(C(F)(F)F)c2)s1	u	7%[10 µM]	-12%	u	414%	0%
COC(=O)c1ccccc1NC(=O)CN1CCN(C23CC4CC(CC(C4)C2)C3)CC1	u	-14%	29µM*	u	-21%	0%
Cc1ccc(NC(=O)CSc2ccccc2NC(=O)c2ccccc2)cc1Cl	u	42%	15µM*	13µM*	u	-24%
Cc1ccc(C)c(N2CCN(Cc3csc(C)c3)CC2)c1	x	x	u	23µM*	-15%	x
CC(C)(C)CC(=O)Nc1ccc([C@@H](O)[C@H]2COCC(=O)N2Cc2ccccc2F)cc1	x	x	x	x	-29%[176 µM]	x
CC(=O)N1c2ccc(S(=O)(=O)N3CCC(C(=O)Nc4cccc(Cl)c4C)CC3)cc2CC1C (stereo not drawn)	x	x	15µM*	23µM*	-13%	x
C(=C\c1ccccc1)/CN1CCN(c2ncnc3c2oc2ccccc23)CC1	u	u	18µM*	18µM*	-16%	18µM*
CCN1CCN(CC(=O)Nc2ccc(Cl)c(S(=O)(=O)N(C)C)c2)CC1	-13%	u	-1%	-16%	-25%	u
Cc1ccc(C(=O)c2ccccc2C(=O)N(C)Cc2cccs2)cc1C	x	x	x	x	9%	x
CCOc1ccc(CNCc2ccccn2)cc1OCC	x	x	x	x	5%	x
CS(=O)(=O)NCC1CCCN(C(=O)c2cnc3ccccc3n2)C1 (stereo not drawn)	x	x	x	x	16%	x
FC(F)(F)c1cccc(Nc2nc3nonc3nc2Nc2ccc(Cl)cc2)c1	x	x	0.23µM*	0.58µM*	u	x
c1ccc(-c2csc(Nc3ccc4c(c3)OCCO4)n2)cc1	x	-44%	15µM*	u	u	u
Cc1[nH]n(-c2ccc([N+](=O)[O-])cc2)c(=O)c1C=NCCN1CCN(C(=O)c2ccccc2)CC1	3%	4%	10µM*	10µM*	119%	5%
N#Cc1ccccc1CN1CCNc2nc(CNCc3ccc4c(c3)OCO4)n(Cc3ccccc3)c2C1=O	x	x	x	x	61%	x
Nc1nc(N)c2c(Oc3ccc(F)cc3)cccc2n1	x	x	13µM*	1.8µM*	x	x
Cc1[nH]c2ccccc2c1C1c2ccccc2C(=O)N1CC(=O)N1CCN(C)CC1 (stereo not drawn)	x	x	x	x	-2%	x
O=C(c1cc(COc2ccc(F)cc2Cl)on1)N1C[C@H]2CC[C@H]1C2	u	42%	u	u	-9%	u
Cn1cnc(S(=O)(=O)N2CCCC(C(=O)NCc3ccc(F)cc3)CCNC(=O)CC2)c1 (stereo not drawn)	x	x	x	x	33%	x
COc1ccc(Cl)cc1NC(=O)Nc1nnc(N(C)C2CCCCC2)s1	x	x	x	x	19%	x
CC(=O)OCCNc1cc(SC(C)C)c2nonc2c1[N+](=O)[O-]	-4%	-6%	-1%	u	148%	6%
COc1ccc(NC(=O)CC(C)n2cccn2)cc1Cl (stereo not drawn)	x	x	x	x	5%	x
SMILES	ELG1 repair inh	RORg inh	DT40 TDP1 CPT	TDP1 cell noCPT	ALOX12 inh	VP16 counter
CCCn1cc(NC(=O)C[C@H]2NC(=O)c3ccccc3NC2=O)c(C)n1	x	x	x	x	20%	x
COc1ccc(Cl)cc1NC(=O)CN(C)C(=O)c1cc2c(F)cccc2s1	u	x	10µM*	6.5µM*	-22%	x
CCCCCCCCC(=O)N/N=C/c1ccccn1	-6%	-88%	18µM*	u	26%	-8%
CN(c1nc2c(c(=O)n(C)c(=O)n2C)n1CC(=O)c1ccccc1)C1CCCCC1	u	23%	u	23µM*	-9%	1%
Cc1cc(C)n(-c2nc3c(c(=O)n(CC(N)=O)c(=O)n3C)n2Cc2ccc(F)cc2)n1	x	x	x	x	38%	x
COc1ccc(OC)c(-c2cc(C(=O)N3CCc4ccccc4C3)no2)c1	-9%	u	-20%	u	-55%	u
CC(C)Sc1nc2sc3c(c2c2nnc(SCC(=O)NCc4ccco4)n12)CCCC3	u	40%	u	18µM*	u	-6%
Cc1oc(S(=O)(=O)N2CCOCC2)cc1C(=O)Nc1ccc(F)cc1	23µM*	12%	-1%	-26%	6%	-14%
Cc1ccc(S(C)(=O)=O)cc1NC(=O)CCNC(=O)Cc1ccccc1	x	x	x	x	-25%	x
CCCn1nc(C(=O)OCC(=O)Nc2ccc3c(c2)OCO3)c2ccccc2c1=O	x	x	x	x	-3%	x
COc1ccc2c(c1)c1c(c(=O)n(-c3cccc(C)c3)c(=O)n1CC(=O)NCc1ccc(C)cc1)n2C	x	x	u	u	0%	x
COC(=O)COc1ccc(S(=O)(=O)NCc2ccncc2)cc1	u	u	4.1µM*	9.2µM*	-12%[57.4 µM]	2.8µM*
CC(=O)N(C(C)=O)N1C(=O)c2cccc3c(N4CCOCC4)ccc(c23)C1=O	21%	-11%	-14%	u	2%	-6%
COc1ccc(-c2noc(CCCC(=O)NC3CCCCC3)n2)cc1	-1%	79%	21µM*	23µM*	-16%	16µM*
CC1=C(C(=O)Nc2ccccc2C)C(c2cccs2)n2nc(SCc3cc(C)ccc3C)nc2N1 (stereo not drawn)	x	x	u	5.8µM*	u	x
Cc1ccc(-c2nc(CSCC(=O)NCCCN3CCOCC3)c(C)o2)cc1	-1%	-23%	-1%	9%	0%	-17%
O=S1CCNc2ccccc21 (stereo not drawn)	x	x	x	x	50%	x

Assay outcomes deposited in PubChem by National Center for Advancing Translational Sciences (NCATS).
